# In all, about 360,000 compounds went through this assay and about 17,000 (4.7%) were called active. Another 5% or so got no clear call; they are omitted. No stated cut-off is given here; in the data, active means activity change below about -50%; inconclusive means mostly about -30% to -49%; inactive means weaker than that. The list comes from a sample in which actives are over-represented; it also holds similar structures and randomly drawn compounds.
# Assay: qHTS for Inhibitors of Inflammasome Signaling: IL-1-beta AlphaLISA Primary Screen
# Details: THP-1 LPS/ATP IL-1B secretion, 16 h; at 57.5 µM, hits give low values
# How it was run: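 THP-1 cells pretreated 1 hr with compounds (up to 57.5 uM final), then stimulated with LPS (250 ng/mL final) plus ATP (1.25 mM final); secreted IL-1B measured by AlphaLISA after 16 hr, decreased signal indicating inhibition.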
# On the % scale 0 is the no-effect control and ±100 the full control effect.
row,SMILES,activity change
1,CCOC(=O)C1=C(c2ccccc2)NC(=O)NC1c1cc(OC)c(OC)cc1OC (stereo not drawn),-5.44% (inactive)
2,CSc1ccc(CNC(=O)C2(C)CCCN2C)cc1 (stereo not drawn),-5.74% (inactive)
3,COc1ccc(C(=O)Nc2cccc(/C=C(/CCC(=O)O)c3nc4ccccc4s3)c2)cc1,51.8% (inactive)
4,CCCCn1c(CCCNC(=O)CC)nc2ccccc21,36.3% (inactive)
5,CC(OC(=O)CNC(=O)c1ccc(Cl)c([N+](=O)[O-])c1)C(=O)NCc1ccco1 (stereo not drawn),-52.2% (active)
6,O=C(COc1ccc(Cl)cc1)NCCS(=O)(=O)N1CCN(c2ccc(F)cc2)CC1,0.652% (inactive)
7,COc1ccccc1-c1cc(NC(C)=O)c2ncc(-c3ccc(F)cc3)n2c1,-21.1% (inactive)
8,Cc1ccc(S(=O)(=O)N2CCN(C(=O)COC(=O)c3c(C)cc(C)cc3C)CC2)c(C)c1,-9.93% (inactive)
9,Cc1ccc(N(Cc2cc(=O)[nH]c3ccccc23)C(=O)CCl)cc1,-99.5% (active)
10,CCN(CC)C(=O)c1sc2nc(-c3ccccc3)ccc2c1N,-57.4% (active)
11,CCOc1ccc(N2C(=O)CC(N(CCc3ccc(OC)c(OC)c3)C(=S)Nc3ccccc3)C2=O)cc1 (stereo not drawn),44.8% (inactive)
12,CCOc1cc(C(C(=O)NCC2CCCO2)N(C(=O)Cn2nnc3ccccc32)c2cccc(OC)c2)ccc1O (stereo not drawn),-7.04% (inactive)
13,O=C(Nc1ccc2c(c1)OCCO2)c1ccoc1,-12.9% (inactive)
14,CC1(C(=O)Nc2ccc3c(c2)OCCO3)CN(S(C)(=O)=O)CC(=O)N1Cc1cccc(F)c1 (stereo not drawn),-9.42% (inactive)
15,COc1ccc(-c2oc3ncnc(NCCCO)c3c2-c2ccc(OC)cc2)cc1,-68.8% (active)
16,CCc1nnc(NC(=O)CCC(=O)N2CCN(c3cc(C)ccc3C)CC2)s1,36.3% (inactive)
17,Cc1ccc(CCN2CC(C(=O)O)CC2=O)cc1 (stereo not drawn),-6.28% (inactive)
18,COc1ccc2c(c1)c(=Cc1ccc(N(C)C)cc1)c1cc(-c3ccccc3)[n+](C)n12,-118% (active)
19,COc1cccc(CNc2nc3nc4c(c(=O)n3[nH]2)CCC4)c1,-4.67% (inactive)
20,O=C(Cc1ccc(NC(=O)C2CCCN(C(=O)C3CCCCC3)C2)cc1)Nc1cccc(C(=O)N2CCCCC2)c1 (stereo not drawn),-3.57% (inactive)
21,CN(Cc1ccccc1F)C(=O)C(Cc1ccccc1)NC(=O)c1ccccc1 (stereo not drawn),-84.2% (active)
22,O=C(NC1CCCC1)C1c2ccccc2OCC(=O)N1CC(F)(F)F (stereo not drawn),35.1% (inactive)

row,SMILES,activity change
1,COc1cc2c(cc1OC)C(c1cccc([N+](=O)[O-])c1)=NCC2,-7.18% (inactive)
2,COc1cc(CCN=Cc2ccccc2O)c([N+](=O)[O-])cc1OC,13.4% (inactive)
3,CCC(C)(C)NC(=O)CN(Cc1cccs1)C(=O)CNS(=O)(=O)c1ccc(F)cc1,4.73% (inactive)
4,Cc1ccn(-c2cccc(-n3ccc(C)n3)n2)n1,25.2% (inactive)
5,CC(C)(C)NCc1cc(Br)ccc1OC1CCCC1,-13.9% (inactive)
6,Cc1cc(NCc2cccnc2)no1,3.61% (inactive)
7,COc1ccc(-c2cc(C(F)(F)F)nc(SCCC(=O)NCc3ccco3)n2)cc1,-20.3% (inactive)
8,CC(Nc1nc(N2CCN(CCO)CC2)nc2ccccc12)c1ccccc1 (stereo not drawn),-90.7% (active)
9,CCN(CC)C(=O)C1=C(C)N(Cc2ccc(OC)cc2)C(=O)C(CC(=O)NCCCCc2ccccc2)C1 (stereo not drawn),-14.3% (inactive)
10,O=C(O)c1ccccc1-c1cccc2nncn12,-10.3% (inactive)
11,CCCC(C)n1[nH]c(=O)c2c(C)cc(C)nc21 (stereo not drawn),-13.2% (inactive)
12,COc1ccccc1/C=C/C=N/n1c(-c2ccc(Cl)cc2Cl)n[nH]c1=S,0% (inactive)
13,COc1ccc(CCN2C(=O)C(C)=C(C)C2=O)cc1OC,-6.73% (inactive)
14,N#Cc1ccc(OCC(=O)Nc2nc(-c3ccccn3)cs2)cc1,69.5% (inactive)
15,CN1C(=O)c2ccc(C(=O)Nc3ccc(Br)cn3)cc2C1=O,-0.113% (inactive)
16,COc1ccccc1NC(=O)c1cc(Cl)nc2ccccc12,46.4% (inactive)
17,C[C@H]1CN([C@@H](C)CO)C(=O)c2cc(-c3ccccc3F)cnc2O[C@H]1CN(C)C(=O)C1CCOCC1,13.6% (inactive)
18,COc1cc(OC)c(C(=O)NC2CCCCCC2)cc1OC,-59.1% (active)
19,Nc1nc2c(Br)ccc(Br)c2cc1C(=O)NCCc1ccccc1,0% (inactive)
20,Cc1ccc(N=C2NC(=O)/C(=C/C=C/c3ccco3)S2)cc1C,-91.3% (active)
21,Cc1nnc(NC(=O)C(c2ccccc2)c2ccccc2)s1,-5.78% (inactive)
22,COc1ccccc1/C=C1\SC(=O)N(CCC(=O)N(C)C2CCS(=O)(=O)C2)C1=O (stereo not drawn),-15.1% (inactive)

row,SMILES,activity change
1,Nc1nc2cc(Cl)ccc2n1N,32.9% (inactive)
2,CCN(C[C@H]1N[C@@](CC)(C(=O)OC)[C@H]2C(=O)N(Cc3ccccc3)C(=O)[C@@H]12)S(=O)(=O)c1ccccc1,-2.92% (inactive)
3,CN(C)c1cccc(NC(=O)c2ccc(-c3ccc(F)c(F)c3)c3ccoc23)c1,-82.3% (active)
4,N#C/C(=C(\O)CCl)c1nnc2n1CCCCC2,4.27% (inactive)
5,O=C(NCCOc1ccccc1Cl)C(=O)Nc1ccccc1,inactive
6,CC(=O)Oc1ccc(OC(C)=O)c2c1C1C=CC2CC1,-13.5% (inactive)
7,COc1ccc(C(C(O)C(=O)c2c[nH]c3ccccc23)N2CCN(c3ccccc3)CC2)cc1 (stereo not drawn),14.4% (inactive)
8,CCOc1ccc(CCNC(=O)COC(=O)c2ccc(C)c(S(=O)(=O)N3CCOCC3)c2)cc1OCC,-2.62% (inactive)
9,COc1cccc(/C=C2/SC(=S)N(CC(=O)NC3C=CS(=O)(=O)C3)C2=O)c1 (stereo not drawn),-11% (inactive)
10,Cc1cnc(C(=O)OCc2c(C)cc(C(C)(C)C)cc2C)cn1,-4.05% (inactive)
11,c1ccc(C[C@H]2CNCCN2CCC23CC4CC(CC(C4)C2)C3)cc1,-74.5% (active)
12,Cc1ccc(-c2ccc(/C=N/NC(=O)CN3CCOCC3)o2)cc1[N+](=O)[O-],-11% (inactive)
13,COC(=O)c1ccc(NC(=O)C23CC4CC(C2)CC(n2cnc(Cl)n2)(C4)C3)cc1,54.6% (inactive)
14,COc1cccc(-c2sc3ccc(OC)cc3c2-c2ccc(OCCN3CCCCC3)cc2)c1,-3.91% (inactive)
15,O=[N+]([O-])c1ccc(CN2CC(N3CC=CC3)CS2(=O)=O)cc1 (stereo not drawn),-24.5% (inactive)
16,CCCCN(C=O)c1c(CC)nc2c(OCCC3CCCCC3)cccn12,-56.6% (active)
17,Cc1ncoc1C(=O)N1CCCC(C(=O)c2ccc3c4c(cccc24)CC3)C1 (stereo not drawn),-21.9% (inactive)
18,COc1ccc(Nc2nc(NCc3ccco3)nc(N/N=C/c3ccccc3Cl)n2)cc1,-12.1% (inactive)
19,COc1cccc2sc3cc(NCC[C@@H]4CCCN4C)ccc3c(=O)c12,-71.4% (active)
20,O=C(Nc1cccc2ccccc12)NC1CC1,-13.6% (inactive)
21,O=C(c1cc(Cl)cc(Cl)c1)N1CCC(=O)N(C(COCc2ccccc2)Cc2ccccc2)CC1 (stereo not drawn),-74.4% (active)
22,CC1(C(=O)NCc2ccco2)Cc2c(-c3ccc4c(c3)OCO4)ccnc2O1 (stereo not drawn),7.16% (inactive)

row,SMILES,activity change
1,CN/C(=C\[N+](=O)[O-])NCCSCc1csc(CN(C)C)n1,0.154% (inactive)
2,C[C@H](CO)N1C[C@H](C)[C@H](CN(C)CC2CC2)Oc2ccc(NC(=O)CCN3CCOCC3)cc2C1=O,18.8% (inactive)
3,C1=C(CCNc2ncnc3c2cnn3-c2ccccc2)CCCC1,-3.14% (inactive)
4,O=C(Nc1ccc(F)cc1)c1ccc(S(=O)(=O)NCc2cccnc2)cc1,-4.04% (inactive)
5,Cc1nn(-c2ccccc2)c2c1c(C)c(CCC(=O)NCC1CCCO1)c(=O)n2C (stereo not drawn),-20.2% (inactive)
6,O=S1(=O)CCN(Cc2ccccc2)CC1,-15.7% (inactive)
7,O=C(CSc1ncn[nH]1)Nc1nc2c(F)c(F)c(F)cc2s1,-7.33% (inactive)
8,COc1ccc(NS(=O)(=O)c2ccc(N3CCOCC3)c(NC(=O)/C=C/C(=O)O)c2)cc1,12.3% (inactive)
9,COc1cc(NC(=O)CSc2ccc(-c3cccnc3)nn2)cc(OC)c1,-13.8% (inactive)
10,COC(=O)[C@]12CCCCC=C1N(Cc1ccc3c(c1)OCO3)C(=O)[C@H](CC(=O)N1CCOCC1)C2,-18.3% (inactive)
11,CCCCN1C(=O)C(CC(=O)NCc2cccs2)CC(C(=O)N2CCCCCC2)=C1C (stereo not drawn),7% (inactive)
12,O=C(NC1CCCCC1)C(c1cc2ccccc2o1)n1c(=O)c(-c2ccco2)nc2ccccc21 (stereo not drawn),-2.14% (inactive)
13,C=C1C(=O)OC2C1CCC(C)=CCCC1(C)OC21 (stereo not drawn),-113% (active)
14,COc1ccc(NC(=S)NC2CCS(=O)(=O)C2)cc1 (stereo not drawn),7% (inactive)
15,C[C@H](CO)N1C[C@H](C)[C@H](CN(C)C(=O)c2ccncc2)OCc2ccccc2-c2c(n(C)c3ccccc23)C1=O,42.4% (inactive)
16,Cc1nc(N2CCN(c3ccccn3)CC2)c2c(C)c(C(=O)Nc3ccc(F)c(Cl)c3)sc2n1,-58.3% (active)
17,CC(=O)OC1CCC2C3CCC4=C(CC(F)C(=O)C4)C3CCC12C (stereo not drawn),5.77% (inactive)
18,C[C@H]1CN([C@@H](C)CO)S(=O)(=O)c2ccc(Br)cc2O[C@H]1CN(C)C(=O)c1cnccn1,7.37% (inactive)
19,O=S(=O)(c1ccc(Br)cc1)c1nc(-c2ccccc2)oc1NCc1cccnc1,-18.2% (inactive)
20,O=S(=O)(Nc1ccc2ccccc2c1)N1CCCCC1,-5.44% (inactive)
21,COc1ccc(CCNc2nc3ccc(C)cc3n3cnnc23)cc1OC,13.3% (inactive)
22,CCCCCc1c(Cc2ccccc2)ncn1CCc1ccccc1OC,-55.8% (active)

# Reference: PubChem BioAssay AID743279 (National Center for Advancing Translational Sciences (NCATS), 2014)
